Assay results reported in PubChem BioAssay (EPA / NIEHS).
Activity calls are given as the source filed them. How the source made its calls: active means hit-call score of the fitted dose curve at least 0.9, where 1 is the maximum; inactive means score below 0.9.

Assays:
[1] = biological target: CCAAT/enhancer-binding protein beta (Homo sapiens) (UniProt P17676); assay: ATG_C_EBP_CIS: Attagene CIS-FACTORIAL HepG2 Assay for human CCAAT/Enhancer Binding Protein (C/EBP) beta (AID 2282927); conditions: HepG2 Attagene cis-factorial transcription factor reporter; actives raise or lower the signal
Chain of CCAAT/enhancer-binding protein beta (Homo sapiens) (P17676 whole entry, looked up, the tested form may be a part): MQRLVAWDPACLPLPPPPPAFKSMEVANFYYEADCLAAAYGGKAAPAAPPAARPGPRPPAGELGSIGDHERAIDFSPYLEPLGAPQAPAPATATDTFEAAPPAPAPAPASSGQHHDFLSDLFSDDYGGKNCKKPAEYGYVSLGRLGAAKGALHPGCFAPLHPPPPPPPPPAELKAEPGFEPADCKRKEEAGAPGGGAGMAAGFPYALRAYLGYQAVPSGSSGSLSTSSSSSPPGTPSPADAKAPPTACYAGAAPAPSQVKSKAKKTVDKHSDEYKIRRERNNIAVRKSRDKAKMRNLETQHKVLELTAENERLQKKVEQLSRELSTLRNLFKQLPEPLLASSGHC
Outline: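 Chemical-treated HepG2 cells (24 h) bearing cis-regulated reporter constructs were processed for total RNA, then reverse transcription, PCR amplification, fluorescent primer extension and fragment analysis; gain- and loss-of-signal were fitted against DMSO.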

[2] = ATG_CMV_CIS: Attagene CIS-FACTORIAL HepG2 Assay for human CMV (Internal Marker) (AID 2282928); conditions: HepG2 CMV promoter reporter, transcription factor profiling; actives raise or lower the signal;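 further: endpoint acts as a background internal control marker rather than a target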
Outline: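 Fluorescence intensity of RT-PCR-derived reporter fragments, resolved by capillary electrophoresis, gives the signal. HepG2 liver cells bearing transfected cis-element reporters were treated 24 h; activity in either direction was fit relative to DMSO-treated controls.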

[3] = ATG_AP_1_CIS: Attagene CIS-FACTORIAL HepG2 Assay for human Activator Protein 1 (AP-1) (AID 2282931); conditions: HepG2 Attagene cis-factorial AP-1 reporter mRNA; actives raise or lower the signal
Outline: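 HepG2 cells transiently transfected with cis-element-driven reporter transcription units, dosed for 24 hours. Reporter mRNA measured by RT-PCR, 6-FAM labelling, HpaI digestion and capillary electrophoresis. Bidirectional fitting against DMSO baseline.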

[4] = ATG_AP_2_CIS: Attagene CIS-FACTORIAL HepG2 Assay for human Activator Protein 2 (AP-2) (AID 2282932); conditions: HepG2 AP-2 cis-reporter, Attagene transcription factor profiling; actives raise or lower the signal
Outline: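 Cells (HepG2) transfected with promoter-driven reporter constructs, treated 24 h. Total RNA reverse-transcribed, reporter cDNA PCR-amplified, FAM-labelled by primer extension, digested, resolved by capillary electrophoresis. Activity fitted both directions versus DMSO.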

[5] = ATG_BRE_CIS: Attagene CIS-FACTORIAL HepG2 Assay for human Bone Morphogenetic Protein (BMP) Response Element (BRE) (AID 2282933); conditions: HepG2 BMP response element reporter, Attagene transcription factor profiling; actives raise or lower the signal
Outline: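 Endogenous transcription factor activity at a BMP response element was monitored in transfected HepG2 cells 24 h after dosing. Fluorescent RT-PCR products were resolved by capillary electrophoresis, and activity was fitted in both directions versus DMSO.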

[6] = ATG_E_Box_CIS: Attagene CIS-FACTORIAL HepG2 Assay for human Enhancer Box (E-box) (AID 2282936); conditions: HepG2 E-box cis-reporter transcription, actives raise or lower the signal
Outline: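 Endogenous transcription factor activity was sensed in human HepG2 liver cells through transfected cis-promoter reporter units. After 24 h of dosing, total RNA was reverse-transcribed and reporter cDNA resolved by capillary electrophoresis.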

[7] = ATG_M_61_CIS: Attagene CIS-FACTORIAL HepG2 Assay for M61 Transcription Factor (Internal Marker) (AID 2282937); conditions: HepG2 Attagene CIS-FACTORIAL M61 internal marker reporter; actives raise or lower the signal
Outline: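 HepG2 cells transiently transfected with multiplexed cis-promoter reporter units reporting endogenous transcription factor activity, measured 24 h after dosing. Reporter mRNA quantified by RT-PCR and capillary electrophoresis; bidirectional fit against DMSO baseline.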

[8] = ATG_EGR_CIS: Attagene CIS-FACTORIAL HepG2 Assay for human Early Growth Response 1 (EGR1) (AID 2282938); conditions: HepG2 Attagene CIS-FACTORIAL EGR reporter mRNA; actives raise or lower the signal
Outline: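 HepG2 cells transiently transfected with cis-element-driven multiplexed reporter units, dosed for 24 h. EGR1-element reporter mRNA quantified by RT-PCR, 6-FAM labelling, HpaI digestion and capillary electrophoresis; bidirectional fit versus DMSO.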

[9] = ATG_Ets_CIS: Attagene CIS-FACTORIAL HepG2 Assay for human Erythroblast Transformation Specific (ETS) (AID 2282941); conditions: HepG2 ETS cis-reporter transcription, actives raise or lower the signal
Outline: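 Multiplexed reporter transcript profiling: HepG2, 24 h treatment, total RNA to cDNA, PCR, 6-FAM labelling, HpaI cut, capillary electrophoresis. Gain- or loss-of-signal fitted against DMSO.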

[10] = ATG_FoxO_CIS: Attagene CIS-FACTORIAL HepG2 Assay for human Forkhead box O (FoxO) (AID 2282943); conditions: HepG2 Attagene cis-reporter, FoxO element, mRNA; actives raise or lower the signal
Outline: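 24 h chemical exposure, HepG2 with transient cis-MRTU transfection. RNA extraction, oligo(dT) RT, reporter-specific PCR, primer-extension labelling, HpaI digestion, CE fragment analysis; bidirectional fit, DMSO baseline.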

[11] = ATG_GATA_CIS: Attagene CIS-FACTORIAL HepG2 Assay for human GATA Binding Protein (AID 2282944); conditions: HepG2 GATA cis-element reporter, Attagene multiplex mRNA; actives raise or lower the signal
Outline: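 Endogenous transcription factor activity was captured through cis-promoter-driven reporters in transfected HepG2 cells. After 24 h exposure, reporter transcripts were quantified by RT-PCR with fluorescent capillary electrophoresis, and responses fitted both directions against DMSO.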

[12] = ATG_ISRE_CIS: Attagene CIS-FACTORIAL HepG2 Assay for human Interferon Regulatory Factor 1 (IRF1) binding to an Interferon-Stimulated Response Element (ISRE) (AID 2282948); conditions: HepG2 ISRE cis-reporter (Attagene), mRNA transcription readout; actives raise or lower the signal
Outline: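 Signal reflects induction or loss of ISRE-linked reporter mRNA in transiently transfected HepG2 cells after a 24 h treatment, detected by fluorescent RT-PCR fragments on capillary electrophoresis and normalised to DMSO.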

[13] = ATG_M_06_CIS: Attagene CIS-FACTORIAL HepG2 Assay for M06 Transcription Factor (Internal Marker) (AID 2282950); conditions: HepG2 Attagene CIS-FACTORIAL M06 internal marker reporter; actives raise or lower the signal
Outline: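 Steps: transfect HepG2 with multiplexed cis-element reporter constructs; dose chemical 24 h; extract RNA with DNase treatment; reverse-transcribe, PCR-amplify, 6-FAM label, HpaI digest; separate fragments by capillary electrophoresis. Activity fitted both directions versus DMSO.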

[14] = ATG_MRE_CIS: Attagene CIS-FACTORIAL HepG2 Assay for human Metal Responsive Element (MRE) (AID 2282954); conditions: HepG2 MRE cis-reporter transcription, Attagene multiplex; actives raise or lower the signal
Outline: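 Cells were transfected with cis-promoter reporter transcription units, then dosed for 24 h. RNA was reverse-transcribed, amplified, fluorescently labelled and resolved by capillary electrophoresis, and activity was fitted in both directions relative to DMSO.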

[15] = biological target: Paired box protein Pax-6 (Homo sapiens) (UniProt P26367); assay: ATG_Pax6_CIS: Attagene CIS-FACTORIAL HepG2 Assay for human Paired Box 6 (PAX6) (AID 2282956); conditions: HepG2 CIS-FACTORIAL PAX6 reporter transcription, RNA readout; actives raise or lower the signal
Chain of Paired box protein Pax-6 (Homo sapiens) (P26367 whole entry, looked up): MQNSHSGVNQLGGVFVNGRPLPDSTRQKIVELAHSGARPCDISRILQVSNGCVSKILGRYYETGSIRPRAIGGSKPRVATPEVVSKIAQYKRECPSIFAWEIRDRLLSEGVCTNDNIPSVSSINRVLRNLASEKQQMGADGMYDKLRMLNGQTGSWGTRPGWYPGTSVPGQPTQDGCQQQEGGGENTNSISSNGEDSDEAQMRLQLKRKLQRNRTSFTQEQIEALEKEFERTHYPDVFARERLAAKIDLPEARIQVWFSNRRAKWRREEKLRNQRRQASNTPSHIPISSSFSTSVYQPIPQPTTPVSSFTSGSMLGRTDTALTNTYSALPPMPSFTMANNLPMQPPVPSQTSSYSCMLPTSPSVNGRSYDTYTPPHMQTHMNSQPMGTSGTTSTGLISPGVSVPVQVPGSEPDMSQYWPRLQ
Outline: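 Values derive from bidirectional curve fitting of reporter mRNA signal relative to DMSO. HepG2 cells bearing transfected cis-regulated MRTUs were exposed for 24 h; transcripts were read by RT-PCR and capillary electrophoresis.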

[16] = biological target: Transcription factor Sp1 (Homo sapiens) (UniProt P08047); assay: ATG_Sp1_CIS: Attagene CIS-FACTORIAL HepG2 Assay for human Specificity Protein 1 (Sp1) (AID 2282961); conditions: HepG2 Sp1 cis-reporter transcription, actives raise or lower the signal
Chain of Transcription factor Sp1 (Homo sapiens) (P08047 whole entry, looked up): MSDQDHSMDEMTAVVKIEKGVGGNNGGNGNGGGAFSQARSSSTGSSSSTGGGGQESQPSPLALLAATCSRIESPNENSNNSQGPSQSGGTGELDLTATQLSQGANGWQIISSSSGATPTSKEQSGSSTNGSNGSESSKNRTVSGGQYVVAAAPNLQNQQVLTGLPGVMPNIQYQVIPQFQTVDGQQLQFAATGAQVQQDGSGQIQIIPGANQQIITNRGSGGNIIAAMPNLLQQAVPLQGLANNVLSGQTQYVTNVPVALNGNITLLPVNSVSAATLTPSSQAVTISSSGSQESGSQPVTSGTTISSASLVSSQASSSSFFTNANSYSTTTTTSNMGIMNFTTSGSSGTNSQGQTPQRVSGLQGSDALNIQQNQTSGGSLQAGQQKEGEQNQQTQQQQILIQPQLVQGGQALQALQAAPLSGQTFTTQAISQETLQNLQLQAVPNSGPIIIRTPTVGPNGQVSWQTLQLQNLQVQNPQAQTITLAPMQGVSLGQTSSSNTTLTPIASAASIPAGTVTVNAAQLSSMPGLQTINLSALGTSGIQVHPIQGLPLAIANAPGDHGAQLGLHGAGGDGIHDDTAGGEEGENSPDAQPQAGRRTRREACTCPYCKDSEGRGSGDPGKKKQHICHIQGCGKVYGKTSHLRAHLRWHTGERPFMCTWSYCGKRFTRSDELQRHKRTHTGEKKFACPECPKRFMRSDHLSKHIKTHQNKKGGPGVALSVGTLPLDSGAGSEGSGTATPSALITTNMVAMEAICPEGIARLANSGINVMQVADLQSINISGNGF
Outline: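 HepG2 cells transiently transfected with multiplexed cis-regulated reporter constructs, chemical exposure 24 h. Reporter mRNA quantified by RT-PCR with capillary electrophoresis; bidirectional fit relative to DMSO.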

[17] = ATG_SREBP_CIS: Attagene CIS-FACTORIAL HepG2 Assay for human Sterol Regulatory Element Binding (SREBP) (AID 2282962); conditions: HepG2 Attagene cis-factorial SREBP reporter, mRNA; actives raise or lower the signal
Outline: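 Values derive from bidirectional curve fitting with DMSO as baseline. The underlying measurement is reporter mRNA from cis-element-regulated units in transiently transfected HepG2, quantified by RT-PCR and capillary electrophoresis after 24 h exposure.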

[18] = biological target: Signal transducer and activator of transcription 3 (Homo sapiens) (UniProt P40763); assay: ATG_STAT3_CIS: Attagene CIS-FACTORIAL HepG2 Assay for human Signal Transducer and Activator of Transcription 3 (STAT3) (AID 2282963); conditions: HepG2, Attagene cis-factorial STAT3 reporter transcription; actives raise or lower the signal
Chain of Signal transducer and activator of transcription 3 (Homo sapiens) (P40763 whole entry, looked up): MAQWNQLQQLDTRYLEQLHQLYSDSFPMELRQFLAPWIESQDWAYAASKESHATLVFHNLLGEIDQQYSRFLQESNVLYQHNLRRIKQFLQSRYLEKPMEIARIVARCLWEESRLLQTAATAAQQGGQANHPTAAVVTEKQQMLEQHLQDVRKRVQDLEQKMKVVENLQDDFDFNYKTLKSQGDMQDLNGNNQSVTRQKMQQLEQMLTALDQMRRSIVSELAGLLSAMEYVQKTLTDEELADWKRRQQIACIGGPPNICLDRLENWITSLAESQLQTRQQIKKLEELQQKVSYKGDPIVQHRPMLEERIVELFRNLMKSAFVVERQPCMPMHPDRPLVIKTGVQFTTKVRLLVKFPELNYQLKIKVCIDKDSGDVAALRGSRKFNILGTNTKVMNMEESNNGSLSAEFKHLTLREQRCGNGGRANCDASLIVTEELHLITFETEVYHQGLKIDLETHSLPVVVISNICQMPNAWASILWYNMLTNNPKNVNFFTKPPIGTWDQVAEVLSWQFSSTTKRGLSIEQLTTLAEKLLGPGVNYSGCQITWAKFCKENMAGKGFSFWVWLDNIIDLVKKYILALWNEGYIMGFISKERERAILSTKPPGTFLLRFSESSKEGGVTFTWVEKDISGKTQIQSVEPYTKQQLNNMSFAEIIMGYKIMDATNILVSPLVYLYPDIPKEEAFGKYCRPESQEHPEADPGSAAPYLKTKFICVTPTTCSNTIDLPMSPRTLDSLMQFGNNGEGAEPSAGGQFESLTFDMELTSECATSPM
Outline: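 HepG2, MRTU-transfected, 24 h dosing. RNA → RT → PCR → FAM label → HpaI → CE. Bidirectional fit vs DMSO.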

[19] = ATG_TAL_CIS: Attagene CIS-FACTORIAL HepG2 Assay for human TAL Basal Promoter (AID 2282966); conditions: HepG2 Attagene cis-factorial TAL promoter reporter; actives raise or lower the signal;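 further: background control endpoint measuring basal TAL promoter reporter mRNA not a specific factor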
Outline: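 Basal-promoter background-control endpoint from a multiplexed HepG2 reporter panel. Cells were exposed 24 h, then reporter mRNA was read by RT-PCR/CE fluorescence and fitted in both directions relative to DMSO.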

[20] = biological target: X-box-binding protein 1 (Homo sapiens) (UniProt P17861); assay: ATG_Xbp1_CIS: Attagene CIS-FACTORIAL HepG2 Assay for human X-box Binding Protein 1 (XBP1) (AID 2282972); conditions: HepG2 XBP1 cis-element reporter, Attagene multiplex; actives raise or lower the signal
Chain of X-box-binding protein 1 (Homo sapiens) (P17861 whole entry, looked up): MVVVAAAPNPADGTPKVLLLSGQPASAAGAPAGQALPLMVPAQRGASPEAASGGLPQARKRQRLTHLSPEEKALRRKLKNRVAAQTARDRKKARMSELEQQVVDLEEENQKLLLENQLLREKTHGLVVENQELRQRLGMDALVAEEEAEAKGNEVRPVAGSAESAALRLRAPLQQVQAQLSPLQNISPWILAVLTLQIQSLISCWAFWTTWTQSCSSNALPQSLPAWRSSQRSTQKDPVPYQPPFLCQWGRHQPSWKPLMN
Outline: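 Human hepatoma HepG2, cis-element reporter system, 24 h treatment; mRNA quantified by RT-PCR/CE fluorescence; fit relative to DMSO.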

Measured: AC50

C=C(C)C(=O)OCC1CCCO1 (stereo not given)
inactive: all assays above

CCCC(=O)OC
inactive: all assays above

Cc1ccccc1S(=O)(=O)O
inactive: all assays above

CC(=O)Nc1c(I)c(NC(C)=O)c(I)c(C(=O)O)c1I
inactive: all assays above

NC(=O)c1ccc(N)cc1
inactive: all assays above

C[C@H]1C[C@H]2[C@@H]3CCC4=CC(=O)C=C[C@]4(C)[C@@]3(F)[C@@H](O)C[C@]2(C)[C@@]1(O)C(=O)CO
active: [5] 73.3 µM | [8] 100 µM | [14] 80.1 µM | [15] 69 µM | [20] 158 µM
inactive: all other assays above

CO[Si](CCCNCCN)(OC)OC
inactive: all assays above
